The record followed here is PubChem BioAssay (Tox21).

Activity calls are given as the source filed them. Entries that show only a call come without a potency. Calls follow the shape of the dose curve; as a rule, active = well fitted curve in the direction sought with a large enough effect in the repeat runs; inconclusive = weak or mixed curves; inactive = flat fitted curve, though single readings scatter.
Potency is read from the fitted curve at half-maximal effect; tags tell the direction and shape of the fitted curve or compound fluorescence and quenching.

This test in a line: qHTS assay to test for compound auto fluorescence at 535 nm (green) in HepG2 cell free culture (AID 720686). The conditions noted are these: Cell-free medium, green autofluorescence 485/535 nm; series mostly up to 46 µM. The source says: U.S. Tox21 Program National Center for Advancing Translational Sciences [NCATS] NIH Chemical Genomics Center [NCGC] U.S. Environmental Protection Agency [EPA] National Institutes of Environmental Health Sciences [NIEHS] National Toxicology Program [NTP] U.S. Food and Drug Administration [FDA] Tox21 Assay Overview: Compound auto fluorescence often interferes with screening of the compound library against various biological targets and signaling pathways. Some of these compounds may have fluorophoric properties. Such properties may interfere with the assay outputs resulting in false positives and/or negatives. To decrease such complications and ensure the compound activities are relevant in terms of biological response, the Tox21 10K compound library was screened for auto fluorescence. From the fluorophores used as reporter signals in our screening assays, the auto fluorescence equivalencies of compounds against three fluorophores have been evaluated: Triamterene, Fluorescein and Rose Bengal sodium for blue, green and red fluorescence, respectively. The fluorescence intensities were measured using Excitation/Emission wavelengths at 405/460nm, 485/535nm and 540/590nm for blue, green and red labels, respectively. This assay includes the green fluorescence data.
Tox21 Assay Protocol Summary: 5 uL of culture medium (MEM containing 10% FBS) per well was dispensed into black wall/clear bottom 1536-well plates using a Multidrop Combi Dispenser (ThermoFisher Scientific, Waltham, MA). After 23 nL compound or DMSO vehicle was transferred into assay plate by a pintool work station (Kalypsys, San Diego, CA), fluorescence intensities in the assay plates were measured by an Envision (PerkinElmer, Shelton, CT) plate reader using three labels for measuring blue, green and red fluorescence at […] 460, 535 and 590nm respectively.
For orientation: Quantitative high-throughput screening tests each substance at several concentrations.
With `CC(=O)OO`, the Potency result was “inactive”.
In the case of `O=c1[nH]cc(N(CCCl)CCCl)c(=O)[nH]1`, the Potency result was “inactive”.
For the compound `C[C@]12CC[C@H]3[C@@H](CCC4=C(Cl)C(=O)CC[C@@]43C)[C@@H]1CC[C@@H]2O`, the Potency entry was “inactive”.
As to `C[C@@H](Cc1ccccc1)NCCC(c1ccccc1)c1ccccc1`, the Potency result was “inactive”.
As for `CCN(CC)/[N+]([O-])=N/O`, the Potency result was “inactive”.
Consider `CN1c2ccccc2C(NCCCCCCC(=O)O)c2ccc(Cl)cc2S1(=O)=O` (stereo not given), for which the Potency entry was “inactive”.
The value for `O=[N+]([O-])c1ccccc1Cl` was “inactive”.
Consider `CN[C@]1(c2ccccc2Cl)CCCCC1=O`, for which the Potency entry is “inactive”.
Take `Clc1ccc2c(c1)C(c1ccccc1)=NCc1nncn1-2`: the Potency result was “inactive”.
For the compound `CC(C)CCC(=O)O[C@H]1CC[C@H]2[C@@H]3CCC4=CC(=O)CC[C@]4(C)[C@H]3CC[C@]12C`, the Potency result was “inactive”.
In the case of `Cc1cccc(C(C)c2cnc[nH]2)c1C` (stereo not given), the Potency result was “inactive”.
On to `O=C1OC2(c3cc(Br)c(O)cc3Oc3c2cc(Br)c(O)[c]3[Hg])c2ccccc21` (stereo not given), for which the Potency is 10 µM [fluorescent] (active).
Turning to `C[C@H]1CC[C@]2(NC1)O[C@H]1C[C@H]3[C@@H]4CC[C@H]5C[C@@H](O[C@@H]6O[C@H](CO)[C@H](O[C@@H]7O[C@H](CO)[C@@H](O)[C@H](O[C@@H]8OC[C@@H](O)[C@H](O)[C@H]8O)[C@H]7O[C@@H]7O[C@H](CO)[C@@H](O)[C@H](O)[C@H]7O)[C@H](O)[C@H]6O)CC[C@]5(C)[C@H]4CC[C@]3(C)[C@H]1[C@@H]2C`, the Potency entry was “inactive”.
In the case of `COc1ccc2c3c1O[C@H]1[C@@H](O)C=C[C@H]4[C@@H](C2)NCC[C@@]341`, the Potency result is “inactive”.
`ClC1=C(Cl)[C@]2(Cl)[C@@H]3[C@@H](Cl)[C@H]4O[C@H]4[C@@H]3C1(Cl)C2(Cl)Cl`: the Potency result was “inactive”.
In the case of `CNC(C)Cc1ccccc1` (stereo not given), the Potency result was “inactive”.
As to `O=C(NC(=O)c1c(F)cccc1F)Nc1ccc(Cl)c(Oc2ncc(C(F)(F)F)cc2Cl)c1`, the Potency result was “inactive”.
As for `[S]=[Sb](=[S])[S][Sb](=[S])=[S]`, the Potency result was “inactive”.
The value for `NCC[C@H](O)C(=O)N[C@@H]1C[C@H](N)[C@@H](O[C@H]2O[C@H](CN)[C@@H](O)[C@H](O)[C@H]2N)[C@H](O[C@@H]2O[C@H](CO)[C@@H](O)[C@H]2O)[C@H]1O` was “inactive”; that for `CCC1(c2cnc[nH]2)Cc2ccccc2C1` was “inactive”.
As for `NC1=NC(=O)N2CC12` (stereo not given), the Potency result is “inactive”.
To `CCC/C=C/C=C/C(=O)O[C@H]1/C(=C/C(=O)OC)C[C@H]2C[C@H]([C@@H](C)O)OC(=O)C[C@H](O)C[C@@H]3C[C@H](OC(C)=O)C(C)(C)[C@](O)(C[C@@H]4C/C(=C/C(=O)OC)C[C@H](/C=C/C(C)(C)[C@]1(O)O2)O4)O3` belongs “inactive”; to `C/C(=C\c1csc(C)n1)[C@@H]1C[C@@H]2O[C@]2(C)CCC[C@H](C)[C@H](O)[C@@H](C)C(=O)C(C)(C)[C@@H](O)CC(=O)O1`, “inactive”.
`CC1COC(Cn2cncn2)(c2ccc(Oc3ccc(Cl)cc3)cc2Cl)O1` (stereo not given): the Potency entry was “inactive”.
To `CCC(N)Cc1c[nH]c2ccccc12` (stereo not given) belongs “inactive”; to `CN(C)CCCCCCN(C)C` (tested in a mixture with another compound), “inactive”; to `COC(=O)[C@H]1[C@@H](OC(=O)c2ccccc2)C[C@@H]2CC[C@H]1N2C`, “inactive”.
As to `COc1ccc(C(c2ccc(OC)cc2)C(Cl)(Cl)Cl)cc1`, the Potency result was “inactive”.
Take `C[C@@H]1[C@@H]2Cc3ccc(O)cc3[C@@]1(C)CCN2CCc1ccccc1`: the Potency entry is “inactive”.
In the case of `CC(C)C[C@H]1C(=O)N2CCC[C@H]2[C@]2(O)O[C@](NC(=O)[C@@H]3C[C@@H]4c5cccc6[nH]cc(c56)C[C@H]4N(C)C3)(C(C)C)C(=O)N12`, the Potency entry was “inactive”.
The value for `O=[N+]([O-])c1cc(I)c(O)c(I)c1` was “inactive”; that for `O=C1C(I)=CC(=C(c2cc(I)c(O)c(I)c2)c2ccccc2C(=O)O)C=C1I` was “inactive”; that for `O=C(OCCN1CCCCC1)C(O)(c1ccccc1)c1ccccc1` was “inactive”.
The value for `CC(=O)OCC(=O)[C@H]1CC[C@H]2[C@@H]3CC[C@H]4C[C@H](O)CC[C@]4(C)[C@H]3C(=O)C[C@]12C` was “inactive”; that for `CNC(C)CC1CCCCC1` (stereo not given) was “inactive”; that for `CCN1C[C@]2(COC)[C@H](O)C[C@H](OC)[C@@]34[C@@H]5C[C@@]6(O)[C@H](OC(=O)c7ccccc7)[C@@H]5[C@@](OC(C)=O)([C@@H]([C@H](OC)[C@H]23)[C@@H]14)[C@@H](O)[C@@H]6OC` was “inactive”.
For the compound `Cc1nnc2n1-c1sc(Br)cc1C(c1ccccc1Cl)=NC2`, the Potency result was “inactive”.
As for `Cc1nnc2n1-c1sc(CCc3ccc(CC(C)C)cc3)cc1C(c1ccccc1Cl)=NC2C` (stereo not given), the Potency entry was “inactive”.
For `CCOc1ccc2c3c1O[C@H]1[C@@H](O)C=C[C@H]4[C@@H](C2)N(C)CC[C@@]341`, the Potency result was “inactive”.
Turning to `CC[C@H]1[C@@H]2C[C@H]3[C@@H]4N(C)c5ccccc5[C@]45C[C@@H](C2[C@H]5O)N3[C@@H]1O` (stereo not given in full), the Potency result is “inactive”.
